Source: PubChem BioAssay (EPA / NIEHS)
Active and inactive are the calls of the source. How the source made its calls: active means hit-call score of the fitted dose curve at least 0.9, where 1 is the maximum; inactive means score below 0.9.

Columns and labels:
[1] = ATG_CRE_CIS: Attagene CIS-FACTORIAL HepG2 Assay for human cAMP Responsive Element (CRE) binding protein 3 (AID 2282926); settings: HepG2 CRE cis-reporter, Attagene multiplexed mRNA; actives raise or lower the signal
Procedure, shortened: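 Liver-derived HepG2, transfected with a CRE-containing reporter panel, exposed 24 h; transcript levels sized and quantified by capillary electrophoresis of labelled amplicons; signal changes either way referenced to vehicle.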

[2] = ATG_CMV_CIS: Attagene CIS-FACTORIAL HepG2 Assay for human CMV (Internal Marker) (AID 2282928); settings: HepG2 CMV promoter reporter, transcription factor profiling; actives raise or lower the signal;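 further: endpoint acts as a background internal control marker rather than a target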
Procedure, shortened: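 24 h chemical treatment, HepG2 with transient multi-reporter transfection; RNA → oligo(dT) RT → PCR → 6-FAM extension → HpaI digest → CE fluorescence. Bidirectional fit, DMSO negative control.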

[3] = ATG_DR4_LXR_CIS: Attagene CIS-FACTORIAL HepG2 Assay for human Liver X Receptor (LXR), DR4 submotif (AID 2282929); settings: HepG2 Attagene DR4 cis-reporter, mRNA transcription; actives raise or lower the signal
Procedure, shortened: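 HepG2 cells transiently transfected with cis-promoter-driven multiplexed reporter units (DR4 element) were dosed for 24 h. Reporter mRNA was quantified by RT-PCR, fluorescent primer extension, HpaI digestion and capillary electrophoresis; bidirectional fitting versus DMSO baseline.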

[4] = target: Aryl hydrocarbon receptor (Homo sapiens) (UniProt P35869); experiment: ATG_Ahr_CIS: Attagene CIS-FACTORIAL HepG2 Assay for human Aryl Hydrocarbon Receptor (Ahr) (AID 2282930); settings: HepG2 AhR cis-factorial reporter transcription; actives raise or lower the signal
Chain of Aryl hydrocarbon receptor (Homo sapiens) (P35869 whole entry, looked up): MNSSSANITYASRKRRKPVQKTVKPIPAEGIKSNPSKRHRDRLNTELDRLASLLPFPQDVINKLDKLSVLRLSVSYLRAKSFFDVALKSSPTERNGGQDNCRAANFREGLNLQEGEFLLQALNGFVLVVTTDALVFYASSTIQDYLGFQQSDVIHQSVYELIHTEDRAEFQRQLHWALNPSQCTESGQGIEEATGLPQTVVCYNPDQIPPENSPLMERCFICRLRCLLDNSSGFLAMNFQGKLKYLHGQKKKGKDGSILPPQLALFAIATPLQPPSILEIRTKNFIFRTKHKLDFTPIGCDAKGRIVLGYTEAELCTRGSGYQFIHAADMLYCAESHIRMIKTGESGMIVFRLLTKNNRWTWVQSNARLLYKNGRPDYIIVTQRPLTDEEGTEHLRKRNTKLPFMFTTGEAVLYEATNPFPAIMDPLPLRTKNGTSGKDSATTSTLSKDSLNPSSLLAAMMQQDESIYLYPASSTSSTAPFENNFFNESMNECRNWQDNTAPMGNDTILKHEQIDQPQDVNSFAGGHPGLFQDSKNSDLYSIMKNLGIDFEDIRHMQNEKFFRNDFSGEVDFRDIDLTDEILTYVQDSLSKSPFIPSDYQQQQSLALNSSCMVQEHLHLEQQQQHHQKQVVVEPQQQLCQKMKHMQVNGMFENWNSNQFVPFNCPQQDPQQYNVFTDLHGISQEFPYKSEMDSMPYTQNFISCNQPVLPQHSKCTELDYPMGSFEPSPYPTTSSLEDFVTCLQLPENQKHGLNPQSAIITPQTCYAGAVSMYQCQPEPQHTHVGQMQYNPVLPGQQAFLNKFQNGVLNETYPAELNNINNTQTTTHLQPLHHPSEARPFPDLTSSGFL
Procedure, shortened: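 Values derive from bidirectional fitting against DMSO negative control. Underlying signal: cis-element reporter mRNA in transiently transfected HepG2, harvested 24 h post-dose and measured by RT-PCR plus capillary electrophoresis.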

[5] = ATG_AP_1_CIS: Attagene CIS-FACTORIAL HepG2 Assay for human Activator Protein 1 (AP-1) (AID 2282931); settings: HepG2 Attagene cis-factorial AP-1 reporter mRNA; actives raise or lower the signal
Procedure, shortened: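 HepG2 cells transiently transfected with cis-element-driven multiplex reporter units; 24 h compound exposure. Reporter mRNA quantified by RT-PCR, FAM-labelled fragments resolved by capillary electrophoresis; bidirectional fit versus DMSO baseline.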

[6] = ATG_AP_2_CIS: Attagene CIS-FACTORIAL HepG2 Assay for human Activator Protein 2 (AP-2) (AID 2282932); settings: HepG2 AP-2 cis-reporter, Attagene transcription factor profiling; actives raise or lower the signal
Procedure, shortened: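 Assay in transfected HepG2 with promoter-regulated reporters, 24 h incubation after dosing. Signal is reporter mRNA fluorescence (RT-PCR, capillary electrophoresis), analysed for both increases and decreases relative to DMSO controls.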

[7] = ATG_BRE_CIS: Attagene CIS-FACTORIAL HepG2 Assay for human Bone Morphogenetic Protein (BMP) Response Element (BRE) (AID 2282933); settings: HepG2 BMP response element reporter, Attagene transcription factor profiling; actives raise or lower the signal
Procedure, shortened: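 Fluorescence-labelled reporter cDNA fragments, separated by capillary electrophoresis, gave the signal for this component of a 52-readout multiplex. HepG2 cells were transfected, exposed to chemicals for 24 h, and compared with DMSO using bidirectional fitting.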

[8] = target: Retinoic acid receptor alpha (Homo sapiens) (UniProt P10276); experiment: ATG_DR5_RAR_CIS: Attagene CIS-FACTORIAL HepG2 Assay for human Retinoic Acid Receptor Alpha (RARE), DR5 submotif (AID 2282934); settings: HepG2 Attagene cis-factorial RARE DR5 reporter, mRNA; actives raise or lower the signal
Chain of Retinoic acid receptor alpha (Homo sapiens) (P10276 whole entry, looked up): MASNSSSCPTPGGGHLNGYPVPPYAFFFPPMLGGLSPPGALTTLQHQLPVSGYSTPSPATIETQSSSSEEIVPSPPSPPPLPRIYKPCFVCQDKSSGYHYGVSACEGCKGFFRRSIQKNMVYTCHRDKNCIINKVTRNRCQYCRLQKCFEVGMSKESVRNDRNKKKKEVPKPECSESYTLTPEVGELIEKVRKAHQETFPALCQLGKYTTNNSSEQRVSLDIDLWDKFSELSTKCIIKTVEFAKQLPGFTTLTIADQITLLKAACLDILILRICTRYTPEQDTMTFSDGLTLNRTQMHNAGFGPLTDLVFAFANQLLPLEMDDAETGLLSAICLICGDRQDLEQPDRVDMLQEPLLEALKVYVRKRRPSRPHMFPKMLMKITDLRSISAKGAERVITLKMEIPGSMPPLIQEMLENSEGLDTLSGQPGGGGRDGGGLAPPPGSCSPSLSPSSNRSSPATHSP
Procedure, shortened: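 Endpoint fitted in both directions relative to DMSO as negative control. It reflects DR5 cis-element reporter mRNA induction in transiently transfected HepG2 cells, measured 24 h after dosing through RT-PCR and fluorescent capillary electrophoresis.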

[9] = target: Transcription factor E2F1 (Homo sapiens) (UniProt Q01094); experiment: ATG_E2F_CIS: Attagene CIS-FACTORIAL HepG2 Assay for human E2F Transcription Factor 1 (AID 2282935); settings: HepG2 Attagene cis-reporter, E2F reporter RNA transcripts; actives raise or lower the signal
Chain of Transcription factor E2F1 (Homo sapiens) (Q01094 whole entry, looked up): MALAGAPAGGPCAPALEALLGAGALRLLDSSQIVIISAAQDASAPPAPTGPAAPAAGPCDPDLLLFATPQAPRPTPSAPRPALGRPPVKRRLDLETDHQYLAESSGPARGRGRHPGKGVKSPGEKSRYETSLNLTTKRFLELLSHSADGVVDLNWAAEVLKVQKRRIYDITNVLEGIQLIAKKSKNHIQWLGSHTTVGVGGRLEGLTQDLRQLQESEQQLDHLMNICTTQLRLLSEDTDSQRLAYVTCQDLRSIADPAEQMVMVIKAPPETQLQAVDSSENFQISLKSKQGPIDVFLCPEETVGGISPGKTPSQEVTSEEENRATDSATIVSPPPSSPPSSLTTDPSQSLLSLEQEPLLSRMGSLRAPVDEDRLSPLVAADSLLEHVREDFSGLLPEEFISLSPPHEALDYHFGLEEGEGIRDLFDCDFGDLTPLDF
Procedure, shortened: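 In this cis-factorial format, endogenous factor activity drives transfected reporters in HepG2; transcripts collected at 24 h are quantified by fluorescence after RT-PCR and capillary separation.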

[10] = ATG_E_Box_CIS: Attagene CIS-FACTORIAL HepG2 Assay for human Enhancer Box (E-box) (AID 2282936); settings: HepG2 E-box cis-reporter transcription, actives raise or lower the signal
Procedure, shortened: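 Measured 24 h post-dosing in HepG2 cells transfected with multiple cis-regulated reporter units, signal being reporter mRNA induction detected by fluorescent RT-PCR with capillary electrophoresis; gain or loss fitted against DMSO.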

[11] = ATG_EGR_CIS: Attagene CIS-FACTORIAL HepG2 Assay for human Early Growth Response 1 (EGR1) (AID 2282938); settings: HepG2 Attagene CIS-FACTORIAL EGR reporter mRNA; actives raise or lower the signal
Procedure, shortened: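 HepG2 cells transiently transfected with cis-promoter-driven multiplexed reporter transcription units; reporter mRNA measured 24 h after compound dosing by RT-PCR, 6-FAM primer extension, HpaI digestion and capillary electrophoresis. Bidirectional fit versus DMSO baseline.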

[12] = ATG_M_19_CIS: Attagene CIS-FACTORIAL HepG2 Assay for M19 Transcription Factor (Internal Marker) (AID 2282939); settings: HepG2 Attagene CIS-FACTORIAL M19 internal marker reporter; actives raise or lower the signal
Procedure, shortened: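 HepG2, MRTU transient transfection, 24 h dosing. Total RNA → RT-PCR → 6-FAM primer extension → HpaI digest → CE fluorescence. Bidirectional curve fit, DMSO negative control.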

[13] = ATG_Ets_CIS: Attagene CIS-FACTORIAL HepG2 Assay for human Erythroblast Transformation Specific (ETS) (AID 2282941); settings: HepG2 ETS cis-reporter transcription, actives raise or lower the signal
Procedure, shortened: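 Cis-regulated reporter mRNA induction in HepG2 (transient transfection), 24 h exposure, RT-PCR plus capillary electrophoresis detection; DMSO serves as negative control and baseline.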

[14] = target: Hepatocyte nuclear factor 3-beta (Homo sapiens) (UniProt Q9Y261); experiment: ATG_FoxA2_CIS: Attagene CIS-FACTORIAL HepG2 Assay for human Forkhead box A2 (FOXA2) (AID 2282942); settings: HepG2 cis-reporter transcription factor activity, 24 h; actives raise or lower the signal
Chain of Hepatocyte nuclear factor 3-beta (Homo sapiens) (Q9Y261 whole entry, looked up): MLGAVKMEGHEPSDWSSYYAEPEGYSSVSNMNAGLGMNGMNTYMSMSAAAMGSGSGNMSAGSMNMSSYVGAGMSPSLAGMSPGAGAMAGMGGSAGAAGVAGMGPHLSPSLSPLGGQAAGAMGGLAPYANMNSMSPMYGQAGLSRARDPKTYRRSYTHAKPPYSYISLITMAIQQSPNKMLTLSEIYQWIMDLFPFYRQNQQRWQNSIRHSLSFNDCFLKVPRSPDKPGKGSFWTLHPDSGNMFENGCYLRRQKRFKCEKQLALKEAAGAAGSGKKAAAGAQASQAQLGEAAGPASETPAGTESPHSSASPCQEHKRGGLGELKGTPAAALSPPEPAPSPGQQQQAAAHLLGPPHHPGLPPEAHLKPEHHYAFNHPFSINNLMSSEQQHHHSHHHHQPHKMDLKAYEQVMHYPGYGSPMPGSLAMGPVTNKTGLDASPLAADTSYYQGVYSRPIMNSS
Procedure, shortened: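 HepG2 cells transiently transfected with multiple cis-regulated reporter transcription units, dosed for 24 h. Reporter mRNA measured by RT-PCR, 6-FAM labelling, HpaI digestion and capillary electrophoresis; bidirectional fitting against DMSO baseline.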

[15] = ATG_FoxO_CIS: Attagene CIS-FACTORIAL HepG2 Assay for human Forkhead box O (FoxO) (AID 2282943); settings: HepG2 Attagene cis-reporter, FoxO element, mRNA; actives raise or lower the signal
Procedure, shortened: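 Values reflect reporter mRNA induction or loss in HepG2 cells 24 h post-dosing, fitted bidirectionally with DMSO as negative control and baseline. Detection used RT-PCR and fluorescence capillary electrophoresis.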

[16] = ATG_GATA_CIS: Attagene CIS-FACTORIAL HepG2 Assay for human GATA Binding Protein (AID 2282944); settings: HepG2 GATA cis-element reporter, Attagene multiplex mRNA; actives raise or lower the signal
Procedure, shortened: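 Cells: HepG2, transiently transfected with cis-regulated reporter transcription units. Exposure: 24 h. Detection: RT-PCR plus capillary electrophoresis of FAM-labeled fragments. Analysis: bidirectional, DMSO as baseline.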

[17] = ATG_GLI_CIS: Attagene CIS-FACTORIAL HepG2 Assay for human Zinc Finger Protein GLI1 (AID 2282945); settings: HepG2, Attagene cis-factorial reporter mRNA, GLI element; actives raise or lower the signal
Procedure, shortened: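 HepG2 cells transiently transfected with cis-promoter multiplexed reporter units report endogenous transcription factor activity. After 24 h chemical exposure, reporter mRNA was quantified by RT-PCR, 6-FAM labelling, HpaI digestion and capillary electrophoresis, with bidirectional fitting against DMSO.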

[18] = ATG_M_61_CIS: Attagene CIS-FACTORIAL HepG2 Assay for M61 Transcription Factor (Internal Marker) (AID 2282937); settings: HepG2 Attagene CIS-FACTORIAL M61 internal marker reporter; actives raise or lower the signal
Procedure, shortened: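 HepG2 cells transiently transfected with cis-element-driven multiple reporter transcription units, dosed for 24 h. Reporter mRNA measured by RT-PCR, 6-FAM primer-extension labelling, HpaI digestion and capillary electrophoresis; bidirectional fit versus DMSO baseline.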

[19] = ATG_ERE_CIS: Attagene CIS-FACTORIAL HepG2 Assay for Estrogen Response Element (ERE) (AID 2282940); settings: HepG2 ERE cis-reporter, Attagene RNA transcript; actives raise or lower the signal
Procedure, shortened: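 After a 24 h chemical treatment, RNA from reporter-transfected HepG2 cells is reverse-transcribed, PCR-amplified and fluorescently labelled. Fragments separated by capillary electrophoresis give reporter signal; DMSO serves as negative control.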

Measured: AC50

CC(=O)c1c(C)cc(C(C)(C)C)cc1C
not listed: [18] | [19]
inactive: all other assays above

CC1CCC(C(C)CS)CC1S (stereo not drawn)
active: [1] 33.4 µM | [4] 45.9 µM | [9] 55.1 µM | [16] 61.1 µM
not listed: [19]
inactive: all other assays above

CNCCO
not listed: [8] | [9] | [18] | [19]
inactive: all other assays above

COc1ccc(Cl)cc1C
active: [4] 36.9 µM
not listed: [3] | [16] | [19]
inactive: all other assays above

COC(=O)C1=C(C)NC(C)=C(C(=O)OCCN(C)Cc2ccccc2)C1c1cccc([N+](=O)[O-])c1 (stereo not drawn)
active: [3] 8.22 µM | [6] 26.5 µM | [7] 17.9 µM | [9] 25 µM | [10] 19.4 µM | [17] 99.5 µM
not listed: [8]
inactive: all other assays above

CC1(C)[C@@H]2CC[C@@]1(C)[C@H](O)C2
not listed: [8] | [9] | [14] | [16] | [18] | [19]
inactive: all other assays above

C=CC(=O)OCCn1c(=O)n(CCOC(=O)C=C)c(=O)n(CCOC(=O)C=C)c1=O
active: [2] 9.12 µM | [3] 16.5 µM | [4] 3.42 µM | [5] 53.6 µM | [6] 20 µM | [10] 18.9 µM | [11] 11.2 µM | [14] 52.4 µM
not listed: [8] | [19]
inactive: all other assays above

COCCOCCOCCOCCOCCO
not listed: [8] | [18] | [19]
inactive: all other assays above

NCCCN1CCOCC1
not listed: [8]
inactive: all other assays above

CC1CCC2CC1C2(C)C (stereo not drawn)
not listed: [8] | [19]
inactive: all other assays above

CC(C)(C)c1n[nH]c(=S)n(N)c1=O
active: [4] 23.9 µM
not listed: [8]
inactive: all other assays above

ClCCCl
not listed: [8] | [11] | [14]
inactive: all other assays above

CCCC(=O)C(C)=O
not listed: [8]
inactive: all other assays above

CC(=O)/C=C/C1=C(C)CCCC1(C)C
not listed: [3] | [8] | [9] | [10] | [13] | [14]
inactive: all other assays above

NC(=O)Nc1ccc(Cl)cc1
not listed: [8] | [10]
inactive: all other assays above

CN1[C@@H]2CC(OC(=O)[C@H](CO)c3ccccc3)C[C@H]1[C@@H]1O[C@@H]12 (stereo partly drawn)
not listed: [5] | [8] | [13]
inactive: all other assays above
